Data: PubChem BioAssay (Tox21)
Values joined by “and” are separate entries in the source; they are usually repeats but may differ in a detail not shown here. Identical values can stand only once. Results filed as inconclusive are left out. Where a call stands in place of a potency, no number is given. Some structures have more than one record in an assay (separate samples or runs), and their calls can disagree. Active and inactive are the calls of the source. Unless noted, calls come from the whole dose curve; as a rule, active = well fitted curve in the direction sought with a large enough effect in the repeat runs; inconclusive = weak or mixed curves; inactive = no such curve, though single readings can be large; an effect the other way counts as inactive or inconclusive.

Columns and labels:
[1] = target: Acetylcholinesterase (Homo sapiens) (UniProt P22303); assay: Acetylcholinesterase (AChE) small molecule antagonists: enzyme-based qHTS assay with human liver microsomes (AID 1347399; calls by dose curve; note: nearly all actives have a fitted effect of over 60% in size); conditions: Potency: qHTS inhibition
Chain of Acetylcholinesterase (Homo sapiens) (P22303 whole entry, looked up): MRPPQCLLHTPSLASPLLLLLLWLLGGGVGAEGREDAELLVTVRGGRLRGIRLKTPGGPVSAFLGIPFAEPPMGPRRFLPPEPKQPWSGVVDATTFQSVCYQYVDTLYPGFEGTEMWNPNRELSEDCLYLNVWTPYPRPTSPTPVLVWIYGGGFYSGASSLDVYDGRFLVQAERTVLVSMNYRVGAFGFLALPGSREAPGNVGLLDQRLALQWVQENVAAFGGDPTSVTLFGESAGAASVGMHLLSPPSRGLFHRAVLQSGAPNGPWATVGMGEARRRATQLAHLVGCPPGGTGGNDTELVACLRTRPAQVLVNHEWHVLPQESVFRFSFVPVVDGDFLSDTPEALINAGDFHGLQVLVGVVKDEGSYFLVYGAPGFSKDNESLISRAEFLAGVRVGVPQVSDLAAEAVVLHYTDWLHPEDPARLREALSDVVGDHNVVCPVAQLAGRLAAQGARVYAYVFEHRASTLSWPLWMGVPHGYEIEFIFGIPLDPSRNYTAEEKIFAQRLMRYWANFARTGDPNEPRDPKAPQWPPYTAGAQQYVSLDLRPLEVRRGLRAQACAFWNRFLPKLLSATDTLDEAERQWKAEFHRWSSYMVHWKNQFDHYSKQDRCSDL
Outline: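 Recombinant human AChE (50 mU/mL in the enzyme mix) and human liver microsomes (0.25 mg/mL final) were preincubated with compound and NADPH (0.25 mg/mL final) for 30 min at 37 C. Acetylthiocholine/DTNB was then added; thiocholine was read colorimetrically after 10 min at room temperature.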

[2] = target: Cytochrome P450 2D6 (Homo sapiens) (UniProt P10635); assay: Cytochrome P450 Family 2 Subfamily D Member 6 (CYP2D6) small molecule antagonists: luciferase reporter qHTS assay (AID 1671196); note: nearly all actives have a fitted effect of over 50% in size; note: potency is the fitted concentration of half-maximal effect; for activity change, negative = inhibition: series mostly up to about 120 µM
Chain of Cytochrome P450 2D6 (Homo sapiens) (P10635 whole entry, looked up): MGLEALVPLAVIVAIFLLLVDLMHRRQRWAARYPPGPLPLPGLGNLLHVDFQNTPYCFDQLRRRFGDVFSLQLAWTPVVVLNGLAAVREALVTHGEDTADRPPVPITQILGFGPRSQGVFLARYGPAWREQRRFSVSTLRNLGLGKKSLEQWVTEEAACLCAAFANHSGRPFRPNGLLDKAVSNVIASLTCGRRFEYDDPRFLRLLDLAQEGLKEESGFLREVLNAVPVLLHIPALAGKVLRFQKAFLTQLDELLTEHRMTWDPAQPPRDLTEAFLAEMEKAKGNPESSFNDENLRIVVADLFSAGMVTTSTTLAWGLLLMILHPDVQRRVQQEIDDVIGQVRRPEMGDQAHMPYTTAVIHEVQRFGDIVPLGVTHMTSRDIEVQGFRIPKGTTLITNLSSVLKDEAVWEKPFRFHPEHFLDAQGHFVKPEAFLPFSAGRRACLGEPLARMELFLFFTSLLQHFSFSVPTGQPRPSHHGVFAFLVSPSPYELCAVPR
Outline: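 Test chemicals meet CYP2D6 plus proluciferin substrate (10 min, RT); NADPH regenerating solution then drives turnover for 1 h. Detection reagent halts the reaction; luminescence measured after 20 min.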

[3] = target: Cytochrome P450 2C19 (Homo sapiens) (UniProt P33261); assay: Cytochrome P450 Family 2 Subfamily C Member 19 (CYP2C19) small molecule antagonists: luciferase reporter qHTS assay (AID 1671197); note: nearly all actives have a fitted effect of over 65% in size; note: potency is the fitted concentration of half-maximal effect; for activity change, negative = inhibition: series mostly up to about 120 µM
Chain of Cytochrome P450 2C19 (Homo sapiens) (P33261 whole entry, looked up): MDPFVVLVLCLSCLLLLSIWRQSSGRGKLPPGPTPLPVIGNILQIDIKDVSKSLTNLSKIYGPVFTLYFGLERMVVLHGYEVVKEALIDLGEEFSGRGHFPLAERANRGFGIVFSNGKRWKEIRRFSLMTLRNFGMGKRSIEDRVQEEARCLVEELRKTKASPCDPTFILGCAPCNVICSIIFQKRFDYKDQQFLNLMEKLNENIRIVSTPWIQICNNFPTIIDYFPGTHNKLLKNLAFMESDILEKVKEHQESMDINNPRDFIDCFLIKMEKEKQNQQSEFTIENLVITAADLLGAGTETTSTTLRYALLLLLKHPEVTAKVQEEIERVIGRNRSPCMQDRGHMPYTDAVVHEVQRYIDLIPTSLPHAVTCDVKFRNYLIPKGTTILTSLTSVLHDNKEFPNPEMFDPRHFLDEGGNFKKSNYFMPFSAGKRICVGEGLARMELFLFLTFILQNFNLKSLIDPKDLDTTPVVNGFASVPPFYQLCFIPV
Outline: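 Inhibition of CYP2C19 was scored from loss of luminescence in a P450-Glo proluciferin substrate assay, NADPH-started and run 1 h at 37C, with ketoconazole as positive control.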

[4] = target: Cytochrome P450 2C9 (Homo sapiens) (UniProt P11712); assay: Cytochrome P450 Family 2 Subfamily C Member 9 (CYP2C9) small molecule antagonists: luciferase reporter qHTS assay (AID 1671198); note: nearly all actives have a fitted effect of over 50% in size; note: potency is the fitted concentration of half-maximal effect; for activity change, negative = inhibition: series mostly up to about 120 µM
Chain of Cytochrome P450 2C9 (Homo sapiens) (P11712 whole entry, looked up): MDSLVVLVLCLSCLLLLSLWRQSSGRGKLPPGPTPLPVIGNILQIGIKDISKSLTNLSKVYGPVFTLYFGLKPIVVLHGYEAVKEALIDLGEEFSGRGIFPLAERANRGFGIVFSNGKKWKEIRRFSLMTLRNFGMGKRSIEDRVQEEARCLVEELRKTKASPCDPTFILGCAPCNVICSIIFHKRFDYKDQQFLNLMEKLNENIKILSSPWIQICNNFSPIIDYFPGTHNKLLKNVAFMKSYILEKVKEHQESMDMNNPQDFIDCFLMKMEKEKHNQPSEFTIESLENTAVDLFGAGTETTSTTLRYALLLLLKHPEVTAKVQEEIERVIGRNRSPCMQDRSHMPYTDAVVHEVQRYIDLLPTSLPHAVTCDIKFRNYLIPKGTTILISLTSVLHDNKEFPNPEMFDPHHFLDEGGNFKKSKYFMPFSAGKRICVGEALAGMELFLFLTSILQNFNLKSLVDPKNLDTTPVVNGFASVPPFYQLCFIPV
Outline: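 P450-Glo proluciferin substrate with CYP2C9 enzyme; 10 min RT preincubation, then NADPH regeneration 1 h at 37C; luciferin detection reagent 20 min RT, luminescence in relative luminescence units.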

[5] = target: Cytochrome P450 1A2 (Homo sapiens) (UniProt P05177); assay: Cytochrome P450 Family 1 Subfamily A Member 2 (CYP1A2) small molecule antagonists: luciferase reporter qHTS assay (AID 1671199); note: nearly all actives have a fitted effect of over 50% in size; note: potency is the fitted concentration of half-maximal effect; for activity change, negative = inhibition: series mostly up to about 120 µM
Chain of Cytochrome P450 1A2 (Homo sapiens) (P05177 whole entry, looked up): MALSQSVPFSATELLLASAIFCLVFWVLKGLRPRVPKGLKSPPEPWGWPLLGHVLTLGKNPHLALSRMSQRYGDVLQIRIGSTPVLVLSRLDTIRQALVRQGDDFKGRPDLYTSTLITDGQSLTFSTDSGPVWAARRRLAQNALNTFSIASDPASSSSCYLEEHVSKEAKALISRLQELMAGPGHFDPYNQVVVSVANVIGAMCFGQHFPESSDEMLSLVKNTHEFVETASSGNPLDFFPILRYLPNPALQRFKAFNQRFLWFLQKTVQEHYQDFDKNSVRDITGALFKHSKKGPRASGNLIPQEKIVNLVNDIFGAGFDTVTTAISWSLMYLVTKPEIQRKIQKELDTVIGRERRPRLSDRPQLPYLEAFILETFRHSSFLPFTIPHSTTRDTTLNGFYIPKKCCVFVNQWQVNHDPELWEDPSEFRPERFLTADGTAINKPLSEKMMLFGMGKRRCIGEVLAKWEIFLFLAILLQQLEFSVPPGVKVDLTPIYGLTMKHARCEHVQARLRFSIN
Outline: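 Steps: enzyme-substrate mix dispensed; test compounds and furafylline control pinned in; 10 min room temperature; NADPH regeneration solution added, 1 h; reaction stopped with luciferin detection reagent; luminescence read after 20 min.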

[6] = target: Voltage-gated inwardly rectifying potassium channel KCNH2 (Homo sapiens) (UniProt Q12809); assay: Human Ether-a-go-go-Related Gene (hERG) channel small molecule antagonists: fluorescence cell-based qHTS assay (AID 1671200); note: nearly all actives have a fitted effect of over 50% in size; note: potency is the fitted concentration of half-maximal effect;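 for activity change, negative = inhibition: hERG-expressing U2OS cells given a thallium stimulus after FluxOR II dye loading; series mostly up to about 77 µM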
Chain of Voltage-gated inwardly rectifying potassium channel KCNH2 (Homo sapiens) (Q12809 whole entry, looked up): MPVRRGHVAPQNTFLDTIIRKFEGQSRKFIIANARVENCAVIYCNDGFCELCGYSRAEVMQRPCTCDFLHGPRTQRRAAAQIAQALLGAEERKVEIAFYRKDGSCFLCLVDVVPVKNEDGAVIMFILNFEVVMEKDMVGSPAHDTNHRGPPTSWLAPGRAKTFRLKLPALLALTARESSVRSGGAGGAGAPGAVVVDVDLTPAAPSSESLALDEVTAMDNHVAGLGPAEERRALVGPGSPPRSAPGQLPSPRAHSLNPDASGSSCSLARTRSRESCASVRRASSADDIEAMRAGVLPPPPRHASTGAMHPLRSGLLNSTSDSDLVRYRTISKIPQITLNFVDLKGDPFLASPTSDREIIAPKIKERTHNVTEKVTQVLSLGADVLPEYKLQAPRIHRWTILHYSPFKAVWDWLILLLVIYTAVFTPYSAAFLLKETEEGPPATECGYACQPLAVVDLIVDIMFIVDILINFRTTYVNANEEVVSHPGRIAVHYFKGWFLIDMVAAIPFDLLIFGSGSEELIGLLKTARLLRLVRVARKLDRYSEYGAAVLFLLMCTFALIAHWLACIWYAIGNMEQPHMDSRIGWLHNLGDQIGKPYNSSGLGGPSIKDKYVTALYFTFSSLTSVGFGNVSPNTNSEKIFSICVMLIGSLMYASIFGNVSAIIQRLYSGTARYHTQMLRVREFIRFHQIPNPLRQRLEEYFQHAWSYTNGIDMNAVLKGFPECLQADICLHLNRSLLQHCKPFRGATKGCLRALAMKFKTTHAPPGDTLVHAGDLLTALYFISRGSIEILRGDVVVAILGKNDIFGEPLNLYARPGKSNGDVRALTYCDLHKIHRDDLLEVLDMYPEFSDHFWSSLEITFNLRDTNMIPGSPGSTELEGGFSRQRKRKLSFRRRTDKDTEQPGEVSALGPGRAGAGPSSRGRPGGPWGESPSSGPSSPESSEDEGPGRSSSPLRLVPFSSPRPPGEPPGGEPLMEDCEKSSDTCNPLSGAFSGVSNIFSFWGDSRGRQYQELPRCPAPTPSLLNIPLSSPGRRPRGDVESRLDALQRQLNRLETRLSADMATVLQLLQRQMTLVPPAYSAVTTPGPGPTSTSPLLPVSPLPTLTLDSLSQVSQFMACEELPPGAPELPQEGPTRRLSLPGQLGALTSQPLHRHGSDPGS
Outline: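 U2OS cells expressing the channel were plated at 1000 cells/well, incubated overnight at 37 C, then loaded with FluxOR II thallium-sensitive dye for 1 h at room temperature in the dark, with a further 10 min at room temperature before stimulation.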

[7] = target: Acetylcholinesterase (Homo sapiens) (UniProt P22303); assay: Acetylcholinesterase (AChE) small molecule antagonists: fluorescence cell-based qHTS assay (AID 1347398; calls by dose curve; note: nearly all actives have a fitted effect of over 50% in size); conditions: Potency: AChE activity
Outline: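 Cells (SH-SY5Y) attached overnight, were dosed with compound or DMSO vehicle for 30 min at 37 C, and then incubated 40 min at room temperature with acetylthiocholine and Thiolite Green; green fluorescence indexed AChE activity.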

[8] = target: Cytochrome P450 3A4 (Homo sapiens) (UniProt P08684); assay: Cytochrome P450 Family 3 Subfamily A Member 4 (CYP3A4) small molecule antagonists: luciferase reporter qHTS assay (AID 1671201); note: nearly all actives have a fitted effect of over 50% in size; note: potency is the fitted concentration of half-maximal effect; for activity change, negative = inhibition: series mostly up to about 120 µM
Chain of Cytochrome P450 3A4 (Homo sapiens) (P08684 whole entry, looked up): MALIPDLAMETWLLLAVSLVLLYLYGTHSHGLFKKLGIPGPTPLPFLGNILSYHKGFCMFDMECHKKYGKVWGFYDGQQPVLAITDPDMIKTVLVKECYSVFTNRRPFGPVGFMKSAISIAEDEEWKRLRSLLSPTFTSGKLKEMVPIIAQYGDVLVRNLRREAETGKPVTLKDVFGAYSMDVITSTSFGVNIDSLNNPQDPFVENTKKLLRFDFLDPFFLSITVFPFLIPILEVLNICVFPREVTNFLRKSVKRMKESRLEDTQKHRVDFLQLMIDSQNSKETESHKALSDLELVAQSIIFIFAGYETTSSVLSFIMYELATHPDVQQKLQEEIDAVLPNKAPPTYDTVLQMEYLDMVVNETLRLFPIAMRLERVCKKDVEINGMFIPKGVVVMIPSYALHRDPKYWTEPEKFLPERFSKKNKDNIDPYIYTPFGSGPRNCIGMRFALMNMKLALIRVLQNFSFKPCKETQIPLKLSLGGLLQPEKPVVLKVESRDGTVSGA
Outline: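 P450-Glo CYP3A4 system with proluciferin substrate; compounds preincubated 10 min RT with enzyme-substrate mix, then NADPH regeneration added for 1 h RT. Detection reagent 20 min, luminescence read as relative luminescence units.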

Structure (SMILES) | Potency [1] | Potency [2] | Potency [3] | Potency [4] | Potency [5] | Potency [6] | Potency [7] | Potency [8] | activity change, negative = inhibition [2]
ClCC(Cl)CCl | inactive | 28.5 µM (active) and inactive | inactive | inactive | 44.8 µM (active) | inactive | – | – | –
CCCCOCCOC(C)=O | inactive | inactive | 77.6 µM (active) and inactive | inactive | inactive | inactive | – | – | –
C[N+](C)(C)CC(=O)O | inactive | inactive | inactive | inactive | inactive and 17.4 µM (active) | inactive | – | – | –
CCC/C=N/O | inactive | inactive | inactive | inactive | inactive | inactive | – | – | –
C=CC(=O)OCC(CC)(COC(=O)C=C)COC(=O)C=C | inactive | 65 µM (active) and 63.3 µM (active) | 16.3 µM (active) and 15.9 µM (active) | 13 µM (active) and 28.3 µM (active) | 39.9 µM (active) | inactive | inactive | 818 nM (active) and 2.52 µM (active) | –
CC(C)(O)C(=O)Nc1ccc([N+](=O)[O-])c(C(F)(F)F)c1 | inactive | – | 18.2 µM (active) and 26 µM (active) | 25.7 µM (active) and 29.2 µM (active) | 7.25 µM (active) and 6.53 µM (active) | inactive | inactive | 40.8 µM (active) | –
C=CC(Cl)CCl (stereo not given) | inactive | inactive | 40.7 µM (active) and inactive | – | – | inactive | inactive | inactive | –
OC(c1ccc(Cl)cc1)(c1cncnc1)c1ccccc1Cl (stereo not given) | inactive | 36.2 µM (active) and 35.6 µM (active) | 229 nM (active) and 283 nM (active) | 7.23 µM (active) and 6.33 µM (active) | – | 49.8 µM (active) and 54.9 µM (active) | inactive | 182 nM (active) and 224 nM (active) | –
CNC(=O)CSP(=S)(OC)OC | inactive | inactive and 35.5 µM (active) | 10.3 µM (active) and 20 µM (active) | 36.6 µM (active) and 20 µM (active) | – | inactive | inactive | – | –
O=[N+]([O-])c1ccc(Cl)c([N+](=O)[O-])c1 | inactive | – | 40.6 µM (active) and 79.6 µM (active) | – | 12.8 µM (active) and 11.2 µM (active) | inactive | inactive | – | –
CCCCCCCCCc1ccc(O)cc1 | inactive | inactive | 6.39 µM (active) and 10 µM (active) | 20.2 µM (active) and 31.7 µM (active) | inactive and 39.9 µM (active) | inactive | – | – | –
CCCCCCCC[N+](C)(CCCCCCCC)CCCCCCCC | inactive | 28.2 nM (active) and 56.5 nM (active) and 564 nM (active) | 5.63 µM (active) and 3.56 µM (active) and 31.7 µM (active) | 28.2 µM (active) and 2.83 µM (active) and 35.6 µM (active) | 39.8 µM (active) and 35.6 µM (active) | 21.8 nM (active) and 39 nM (active) and 977 nM (active) | – | – | –
CCC1(c2ccc(N)cc2)CCC(=O)NC1=O (stereo not given) | inactive | inactive | inactive | inactive | inactive | inactive | inactive | 31.7 µM (active) and 13.8 µM (active) | –
CC(C)CON=O | inactive | – | inactive | inactive | – | inactive | inactive | – | 2.15% [at 23.6 µM] (inactive)
CC(C)(c1ccccc1)c1ccc(O)cc1 | inactive | inactive | inactive | 11.2 µM (active) and 12.6 µM (active) | inactive | inactive | inactive | inactive | –
CCCCCCCCCC(CC)c1ccc(S(=O)(=O)O)cc1 (stereo not given) | inactive | inactive and 50.2 µM (active) | 40.1 µM (active) and inactive and 35.6 µM (active) | – | 63.2 µM (active) and inactive and 63.3 µM (active) | inactive | inactive | – | –
C[C@]12CCC(=O)C=C1CC[C@@H]1[C@@H]2CC[C@@]2(C)[C@H]1CC[C@]2(C)O | inactive | 45.2 µM (active) and inactive | 35.9 µM (active) and inactive | 35.9 µM (active) | inactive | inactive | – | – | –
CC(C)(c1ccc(OCC2CO2)cc1)c1ccc(OCC2CO2)cc1 (stereo not given) | inactive | inactive | 50.9 µM (active) and 79.6 µM (active) | 64.1 µM (active) and 39.9 µM (active) | inactive | inactive | – | – | –
